This is an account of results in PubChem BioAssay.

For experiment [1], the system named is PRMT1 (protein arginine N-methyltransferase 1). In words: small molecules binding arginine methyltransferase PRMT1 – biochemical, small-molecule microarray, 635 nm fluorescence, primary screen (AID 1088).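 Also: binding of Prmt1 protein to compounds spotted on small-molecule microarray slides.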 As to conditions: higher = more signal.
A short description of experiment [2]: growth effects on S. cerevisiae YJM789 – YJM789 clinical isolate, OD600, 24 h, basal, primary screen (AID 1089).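 Also: growth of clinical yeast isolate S. cerevisiae YJM 789 seeded 1000 cells per well; test concentration not given here.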 As to conditions: higher = more signal, called active from +8 up or from −8 down.
Experiment [3] can be described thus: S. pombe growth modifiers, basal conditions – strain 972, OD600, 24 h, no modulator, primary screen (AID 1090).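 Also: basal condition with compound alone and no growth modifier present; test concentration not given here.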 As to conditions: S. pombe 972 growth, higher = more signal, called active from +8 up or from −8 down.
Experiment [4] in a line: budding yeast growth modifiers under rapamycin – strain BY4716, OD600, 96 h, primary screen (AID 1091). Also: test concentration not given here. As to conditions: S. cerevisiae BY4716 + rapamycin, higher = more signal, called active from +8 up or from −8 down.
Experiment [5] addresses Torsin-1A-interacting protein 2 (Homo sapiens) (UniProt Q8NFQ8). In words: small molecules binding lysate-expressed LULL1 – cell lysate, human LULL1 lysate, 635/667 nm fluorescence, primary screen (AID 1092).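 Also: probe is lysate of COS7 cells overexpressing human LULL1; score merges per-feature 667 nm fluorescence with signal-to-noise.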 As to conditions: small-molecule microarray, hLULL1 lysate binding, 635 nm fluorescence; higher = more signal.
A short description of experiment [6]: optical density change of DRC41 E. coli – strain DRC41, OD650, 24 h, E. coli filamentation project, primary screen (AID 1093).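 Also: MC1000 strain lacking acrAB efflux and sulA so SOS filamentation is blocked; test concentration not given here.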 As to conditions: E. coli DRC41 growth, higher = more signal, called active from +8 up or from −8 down.
A short description of experiment [7]: probe aLefty2 binding to arrayed compounds – biochemical, biotinylated probe, 635/667 nm fluorescence, primary screen (AID 1094).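 Also: score merges spot fluorescence near 667 nm with spot signal-to-noise ratio.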 As to conditions: small-molecule microarray, higher = more signal.
Experiment [8] concerns Noggin (protein binding on small-molecule microarray). The experiment is described as follows: small molecules binding Noggin protein – biochemical, 635/667 nm fluorescence, primary screen (AID 1095).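 Also: score merges 667 nm feature fluorescence with signal to noise over triplicate slides.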 As to conditions: 635 nm fluorescence, higher = more signal.
Experiment [9] deals with Neurogenic locus notch homolog protein 3 (Homo sapiens) (UniProt Q9UM47). The experiment is described as follows: small molecules binding NOTCH3 protein – biochemical, 635/667 nm fluorescence, primary screen (AID 1096). As to conditions: small-molecule microarray, 635 nm fluorescence, higher = more signal.
Experiment [10] can be described thus: probe aEGFR binding to arrayed compounds – biochemical, biotinylated probe, 635/667 nm fluorescence, primary screen (AID 1097).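 Also: probe is a biotinylated anti-EGFR antibody binding compounds printed on slides; score combines fluorescence near 667 nm and signal to noise of each spot.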 As to conditions: small-molecule microarray, higher = more signal.
Experiment [11] relates to Plasmodium falciparum Sir2 (PF13_0152, Sir2A). In words: Plasmodium falciparum Sir2A binding compounds – biochemical, small-molecule microarray, 635 nm fluorescence, primary screen (AID 1098).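 Also: score merges spot fluorescence intensity with its signal-to-noise ratio.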 As to conditions: fluorescence 635 nm, higher = more signal.
A short description of experiment [12]: probe aDKK1 binding to arrayed compounds – biochemical, biotinylated probe, 635/667 nm fluorescence, primary screen (AID 1099).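 Also: score merges 667nm spot fluorescence with signal to noise across triplicate slides; reference of the scale not given here.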 As to conditions: small-molecule microarray, higher = more signal.
Experiment [13] is described as follows: probe aCHRDL2 binding to arrayed compounds – biochemical, biotinylated probe, 635/667 nm fluorescence, primary screen (AID 1100). As to conditions: small-molecule microarray, higher = more signal.
Experiment [14] in a line: change in splice reporter luminescence, either direction, cell-based, HEK293, spliceosome inhibition project, primary screen (AID 1101).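 Also: HEK293 cells carrying a splicing-competent luciferase reporter gene; test concentration not given here.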 As to conditions: HEK293 splicing luciferase reporter, 24 h, higher = more signal, called active from +8 up or from −8 down.
Experiment [15] addresses Fibroblast growth factor 10 (Homo sapiens) (UniProt O15520). The experiment is described as follows: compounds binding fibroblast growth factor 10 – biochemical, small-molecule microarray, 635 nm fluorescence, primary screen (AID 1102). As to conditions: FGF10 binding, fluorescence 635 nm, higher = more signal.
For experiment [16], the system named is glycogen synthase kinase-3 (GSK3A per assay name; protocol says GSK3B). The experiment is described as follows: compounds binding glycogen synthase kinase-3 – biochemical, small-molecule microarray, 635 nm fluorescence, GSK3A, primary screen (AID 1103). Also: the record names both GSK3A and GSK3B. As to conditions: fluorescence 635 nm, higher = more signal.
Experiment [17] deals with Epidermal growth factor receptor (Homo sapiens) (UniProt P00533). In words: compounds binding epidermal growth factor receptor – biochemical, small-molecule microarray, 635 nm fluorescence, primary screen (AID 1104).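 Also: score merges 667 nm emission intensity with spot signal to noise over triplicate slides.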 As to conditions: EGFR binding, higher = more signal.
Experiment [18] deals with Follistatin-related protein 3 (Homo sapiens) (UniProt O95633). In words: compounds binding follistatin-related protein 3 – biochemical, small-molecule microarray, 635 nm fluorescence, primary screen (AID 1105).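 Also: score merges emission near 667 nm and signal to noise per printed spot across three slides.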 As to conditions: FSTL3 binding, higher = more signal.
For experiment [19], the target named is Dickkopf-related protein 1 (Homo sapiens) (UniProt O94907). In words: small molecules binding DKK1 protein – biochemical, small-molecule microarray, 635 nm fluorescence scan, primary screen (AID 1106).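 Also: score merges emission near 667 nm with signal to noise over three replicate slides.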 As to conditions: higher = more signal.
In experiment [20] the test system is Inhibin beta A chain (activin A). In words: small molecules binding activin A – biochemical, small-molecule microarray, 635 nm fluorescence scan, primary screen (AID 1107).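 Also: mouse activin A protein probed at 4.33 µg/mL on printed slides; score merges bound-protein fluorescence near 667 nm with spot signal-to-noise.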 As to conditions: INHBA, higher = more signal.

The source made the active and inactive calls.

Sequence of Epidermal growth factor receptor (Homo sapiens) (P00533 whole entry, looked up): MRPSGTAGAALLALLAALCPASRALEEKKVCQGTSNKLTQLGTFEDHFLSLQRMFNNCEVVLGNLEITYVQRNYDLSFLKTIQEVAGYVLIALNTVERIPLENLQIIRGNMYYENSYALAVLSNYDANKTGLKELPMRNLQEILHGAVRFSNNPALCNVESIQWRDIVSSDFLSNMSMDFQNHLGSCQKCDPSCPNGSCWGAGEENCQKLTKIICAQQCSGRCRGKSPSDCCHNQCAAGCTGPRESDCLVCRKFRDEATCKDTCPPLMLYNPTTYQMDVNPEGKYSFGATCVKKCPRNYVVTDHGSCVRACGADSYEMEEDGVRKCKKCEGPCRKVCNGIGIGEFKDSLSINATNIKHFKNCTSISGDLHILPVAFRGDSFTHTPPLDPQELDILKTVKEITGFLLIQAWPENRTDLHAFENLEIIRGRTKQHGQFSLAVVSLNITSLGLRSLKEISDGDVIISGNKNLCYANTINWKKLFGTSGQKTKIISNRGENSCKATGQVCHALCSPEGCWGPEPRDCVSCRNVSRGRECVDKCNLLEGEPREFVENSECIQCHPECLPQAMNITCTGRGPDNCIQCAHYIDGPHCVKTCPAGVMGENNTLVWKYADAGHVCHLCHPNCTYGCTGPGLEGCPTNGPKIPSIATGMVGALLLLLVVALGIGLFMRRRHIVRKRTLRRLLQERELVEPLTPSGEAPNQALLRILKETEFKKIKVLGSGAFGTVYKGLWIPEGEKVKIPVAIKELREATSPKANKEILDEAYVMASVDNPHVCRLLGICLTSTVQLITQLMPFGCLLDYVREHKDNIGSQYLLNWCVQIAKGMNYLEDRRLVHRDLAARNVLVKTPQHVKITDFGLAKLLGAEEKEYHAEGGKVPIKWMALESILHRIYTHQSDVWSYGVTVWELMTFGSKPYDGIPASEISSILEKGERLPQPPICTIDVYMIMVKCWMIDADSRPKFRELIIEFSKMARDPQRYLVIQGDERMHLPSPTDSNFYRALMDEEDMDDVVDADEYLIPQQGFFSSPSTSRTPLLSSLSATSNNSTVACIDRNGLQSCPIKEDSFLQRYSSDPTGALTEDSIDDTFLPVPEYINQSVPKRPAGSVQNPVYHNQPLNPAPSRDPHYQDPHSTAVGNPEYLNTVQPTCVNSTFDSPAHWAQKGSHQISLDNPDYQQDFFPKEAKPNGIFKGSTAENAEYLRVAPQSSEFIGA
Sequence of Fibroblast growth factor 10 (Homo sapiens) (O15520 whole entry, looked up): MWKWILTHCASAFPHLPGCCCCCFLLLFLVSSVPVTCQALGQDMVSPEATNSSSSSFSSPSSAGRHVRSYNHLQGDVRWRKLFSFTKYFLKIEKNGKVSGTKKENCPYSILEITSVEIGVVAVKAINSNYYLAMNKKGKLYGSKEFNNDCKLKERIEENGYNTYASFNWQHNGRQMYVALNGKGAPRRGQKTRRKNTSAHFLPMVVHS
Sequence of Follistatin-related protein 3 (Homo sapiens) (O95633 whole entry, looked up): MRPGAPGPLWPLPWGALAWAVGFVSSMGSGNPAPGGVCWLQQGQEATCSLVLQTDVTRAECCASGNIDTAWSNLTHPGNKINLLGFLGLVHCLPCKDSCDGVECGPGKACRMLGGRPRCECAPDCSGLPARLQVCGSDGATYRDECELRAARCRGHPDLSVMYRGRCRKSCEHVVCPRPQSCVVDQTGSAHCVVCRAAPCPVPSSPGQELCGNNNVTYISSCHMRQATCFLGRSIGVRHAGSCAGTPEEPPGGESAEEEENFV
Sequence of Torsin-1A-interacting protein 2 (Homo sapiens) (Q8NFQ8 whole entry, looked up): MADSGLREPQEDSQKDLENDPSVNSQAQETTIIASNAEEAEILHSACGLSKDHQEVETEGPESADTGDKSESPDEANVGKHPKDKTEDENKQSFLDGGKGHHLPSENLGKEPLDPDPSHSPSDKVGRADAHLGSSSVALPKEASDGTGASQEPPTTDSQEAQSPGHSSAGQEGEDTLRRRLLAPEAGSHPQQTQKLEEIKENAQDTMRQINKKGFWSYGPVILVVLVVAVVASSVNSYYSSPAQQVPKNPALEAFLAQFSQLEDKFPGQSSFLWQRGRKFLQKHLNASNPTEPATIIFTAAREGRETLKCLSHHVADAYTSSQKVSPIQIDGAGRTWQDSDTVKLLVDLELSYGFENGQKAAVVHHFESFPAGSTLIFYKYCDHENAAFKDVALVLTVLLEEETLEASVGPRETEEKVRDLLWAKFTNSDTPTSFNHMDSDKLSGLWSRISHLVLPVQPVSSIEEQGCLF
Sequence of Dickkopf-related protein 1 (Homo sapiens) (O94907 whole entry, looked up): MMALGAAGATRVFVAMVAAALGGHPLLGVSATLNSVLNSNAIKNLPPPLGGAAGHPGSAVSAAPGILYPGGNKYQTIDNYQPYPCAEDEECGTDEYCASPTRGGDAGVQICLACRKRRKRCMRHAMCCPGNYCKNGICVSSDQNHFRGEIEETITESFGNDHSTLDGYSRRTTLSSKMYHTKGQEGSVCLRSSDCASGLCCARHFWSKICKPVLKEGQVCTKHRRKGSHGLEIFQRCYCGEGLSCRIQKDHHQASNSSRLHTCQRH
Sequence of Neurogenic locus notch homolog protein 3 (Homo sapiens) (Q9UM47 whole entry, looked up): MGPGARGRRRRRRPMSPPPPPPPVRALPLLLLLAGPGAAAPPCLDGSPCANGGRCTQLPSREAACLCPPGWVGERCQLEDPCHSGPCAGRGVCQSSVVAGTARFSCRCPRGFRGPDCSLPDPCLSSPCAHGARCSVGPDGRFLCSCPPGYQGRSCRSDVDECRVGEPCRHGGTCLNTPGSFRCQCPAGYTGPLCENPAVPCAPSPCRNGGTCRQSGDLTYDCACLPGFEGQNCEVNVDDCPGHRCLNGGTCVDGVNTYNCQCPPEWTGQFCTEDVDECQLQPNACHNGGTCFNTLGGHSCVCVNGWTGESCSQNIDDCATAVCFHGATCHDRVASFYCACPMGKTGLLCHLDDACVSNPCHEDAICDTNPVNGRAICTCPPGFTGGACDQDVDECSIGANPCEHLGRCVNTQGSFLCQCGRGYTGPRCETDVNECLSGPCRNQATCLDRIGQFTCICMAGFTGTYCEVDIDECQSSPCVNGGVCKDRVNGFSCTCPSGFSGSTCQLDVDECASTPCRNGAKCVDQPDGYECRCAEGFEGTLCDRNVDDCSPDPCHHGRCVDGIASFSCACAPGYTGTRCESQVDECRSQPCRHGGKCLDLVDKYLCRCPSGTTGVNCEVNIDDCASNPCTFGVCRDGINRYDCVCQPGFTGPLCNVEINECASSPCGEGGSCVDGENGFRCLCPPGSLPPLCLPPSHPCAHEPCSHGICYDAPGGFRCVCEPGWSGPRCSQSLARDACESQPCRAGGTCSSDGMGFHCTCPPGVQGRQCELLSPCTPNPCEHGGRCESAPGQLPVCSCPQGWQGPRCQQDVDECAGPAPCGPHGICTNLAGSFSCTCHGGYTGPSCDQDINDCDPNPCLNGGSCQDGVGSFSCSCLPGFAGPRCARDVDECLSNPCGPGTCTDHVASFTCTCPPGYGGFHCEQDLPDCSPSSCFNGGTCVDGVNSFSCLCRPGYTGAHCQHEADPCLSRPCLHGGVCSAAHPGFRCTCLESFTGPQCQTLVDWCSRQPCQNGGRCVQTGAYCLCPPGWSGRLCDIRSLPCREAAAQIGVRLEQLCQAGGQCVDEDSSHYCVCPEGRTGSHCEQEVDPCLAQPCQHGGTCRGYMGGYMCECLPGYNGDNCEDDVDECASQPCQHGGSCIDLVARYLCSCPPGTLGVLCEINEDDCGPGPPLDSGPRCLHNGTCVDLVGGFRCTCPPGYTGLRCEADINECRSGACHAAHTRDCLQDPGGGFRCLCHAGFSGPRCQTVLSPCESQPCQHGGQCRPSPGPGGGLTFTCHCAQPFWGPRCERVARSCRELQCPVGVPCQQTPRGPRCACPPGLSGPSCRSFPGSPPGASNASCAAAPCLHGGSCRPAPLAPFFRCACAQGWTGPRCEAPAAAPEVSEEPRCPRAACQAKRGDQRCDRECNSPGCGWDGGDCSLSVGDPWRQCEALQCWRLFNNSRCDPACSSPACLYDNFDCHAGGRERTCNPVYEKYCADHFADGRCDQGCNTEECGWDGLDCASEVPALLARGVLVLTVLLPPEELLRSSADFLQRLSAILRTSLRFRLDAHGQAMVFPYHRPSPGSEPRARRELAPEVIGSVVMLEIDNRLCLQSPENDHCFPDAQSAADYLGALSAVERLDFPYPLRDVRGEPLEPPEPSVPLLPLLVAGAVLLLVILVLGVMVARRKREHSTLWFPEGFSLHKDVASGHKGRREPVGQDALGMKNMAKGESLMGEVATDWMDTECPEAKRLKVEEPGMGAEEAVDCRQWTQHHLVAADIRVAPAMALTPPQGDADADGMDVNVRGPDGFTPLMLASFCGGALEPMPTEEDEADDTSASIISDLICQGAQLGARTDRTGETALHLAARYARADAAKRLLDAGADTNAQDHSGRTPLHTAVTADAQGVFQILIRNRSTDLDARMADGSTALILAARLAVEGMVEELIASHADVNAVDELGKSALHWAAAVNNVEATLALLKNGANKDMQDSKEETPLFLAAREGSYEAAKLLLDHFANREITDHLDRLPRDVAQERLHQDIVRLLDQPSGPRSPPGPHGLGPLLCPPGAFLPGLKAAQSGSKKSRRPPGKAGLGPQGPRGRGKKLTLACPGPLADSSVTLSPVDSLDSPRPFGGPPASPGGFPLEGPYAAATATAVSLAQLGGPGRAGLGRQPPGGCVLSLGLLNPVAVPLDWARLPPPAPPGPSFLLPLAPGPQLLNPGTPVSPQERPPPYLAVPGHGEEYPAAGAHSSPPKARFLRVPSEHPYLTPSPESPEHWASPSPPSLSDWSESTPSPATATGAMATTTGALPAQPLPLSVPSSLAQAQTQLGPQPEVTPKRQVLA

For the compound `O=C1C2=CC[C@H]3C(=O)N(C[C@@H]4CCCO4)C(=O)[C@H]3[C@H]2[C@H](O)[C@@H]2O[C@H]12`, the composite z-score in experiment [1] was 0.514; in experiment [5] it was -0.553; in experiment [7], -0.126; in experiment [8] it was -0.0904; in [9], -0.264; in [10], -0.0565. Besides, the composite z-score in experiment [11] was 1.22; in experiment [12], -0.28; in [13], -0.594; in [15], 0.364; in experiment [16], 0.443; in [17], 0.259. Further, the composite z-score was -0.191 in experiment [18], -0.0034 in experiment [19] and -0.277 in experiment [20]. Also, the z-score in [2] was 0.0382 (inactive); in experiment [3], -0.722 (inactive); in experiment [4], 0.109 (inactive); in [6] it was -0.0137 (inactive); in [14], -1.47 (inactive).

Regarding `CC(CCN1CCCc2nc(C)c(C)cc21)=NO[C@@H](C)c1cn([C@H](CO)Cc2ccccc2)nn1`, the composite z-score is 0.279 in experiment [1]; 0.577 in experiment [5]; -0.114 in experiment [7]; 0.78 in experiment [8]; 0.713 in experiment [9]; -0.0493 in [10]. Also, the composite z-score is 0.531 in experiment [11]; -0.264 in experiment [12]; -0.388 in experiment [13]; 0.817 in [15]; 0.471 in [16]; 0.666 in experiment [17]. Further, the composite z-score in [18] turned out to be 0.698; in experiment [19], 0.928; in experiment [20], 1.19. Besides, the z-score in [2] is 0.72 (inactive); in [3], 0.47 (inactive); in experiment [4] it was 0.672 (inactive); in experiment [6], 0.923 (inactive); in experiment [14] it was 0.867 (inactive).

`CCOC(=O)CCN1C(=O)[C@H]2[C@H]3[C@H](O)[C@H](O)CC(=NOCC=C(C)CCC=C(C)C)[C@@H]3CC[C@H]2C1=O`: the composite z-score in [1] is 0.316; in experiment [5], 1.01; in [7] it was -0.197; in [8] it was 0.742; in experiment [9] it was 0.808; in [10] it was -0.0415. In addition, the composite z-score in experiment [11] is 0.255; in [12] it was 0.333; in [13], -0.202; in [15], 1.15; in [16], 0.659; in experiment [17] it was 1.17. Also, the composite z-score in experiment [18] is 0.825; in experiment [19], 0.606; in experiment [20], -0.259. For the same compound, the z-score was -1.28 (inactive) in experiment [2]; 0.237 (inactive) in experiment [3]; -0.44 (inactive) in experiment [4]; 6.79 (inactive) in [6]; 0.0459 (inactive) in [14].

In the case of `CCN1C(=O)[C@H]2[C@H]3[C@H](O)[C@H](O)CC(=NO[C@H](C)c4cn([C@H](CO)Cc5ccccc5)nn4)[C@@H]3CC[C@H]2C1=O`, the composite z-score in experiment [1] is 1.4; in experiment [5], 1.59; in experiment [7], -0.207; in experiment [8], 0.496; in experiment [9] it was 0.89; in experiment [10], -0.0132. Also, the composite z-score in experiment [11] was 0.955; in [12], 0.245; in experiment [13] it was -0.681; in experiment [15], 0.869; in experiment [16] it was 0.978; in experiment [17] it was 0.587. In addition, the composite z-score in experiment [18] is 1.05; in experiment [19], 0.553; in experiment [20] it was -0.802. For the same compound, the z-score in experiment [2] is -0.444 (inactive); in experiment [3], 0.121 (inactive); in experiment [4], -0.371 (inactive); in [6], 0.607 (inactive); in experiment [14], -0.05 (inactive).

For the compound `C[C@]12CCC3c4ccc(OCC5CO5)cc4CCC3C1CC[C@@H]2O` (stereo not given in full), the composite z-score in [1] was 0.205; in experiment [5], 2.11; in [7], 0.124; in experiment [8], 0.0768; in [9] it was 0.162; in experiment [10], 0.0025. The composite z-score in [11] is 0.728; in experiment [12] it was 0.527; in [13] it was 0.596; in [15], 0.457; in [16], -0.309; in experiment [17], 0.182. In addition, the composite z-score is 0.239 in experiment [18], 0.0294 in experiment [19] and 0.944 in experiment [20]. For the same compound, the z-score in experiment [2] was 0.199 (inactive); in experiment [3], -4.77 (inactive); in [4], -0.494 (inactive); in experiment [6] it was 0.392 (inactive); in experiment [14] it was 0.147 (inactive).
